Assay results: PubChem BioAssay AID1159580 (chemical genetic matrix, 2015)
Among all 5,500 compounds or so, about 2,000 (36%) were called active. Roughly 18% stayed inconclusive and do not appear here. Cut-off read from the data, not from the text of the source: active = normalized growth mostly below about 0.91 (no sharp cut-off); inconclusive = no clear call, values can overlap the other calls; inactive = mostly above about 0.92. This is one part of the list.

Assay: chemical genetic growth profiling, strain panel (AID 1159580);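 note: tested at 20 µM; growth read once vehicle control cultures reached saturation at 30 °C; 1 = growth at the plate median or of vehicle wells; lower values mean less growth of the strain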
Details: S. cerevisiae deletion strains, growth OD

Measured: normalized growth

N[C@@H](CCC(=O)N[C@@H](CCSC(CC(=O)O)C(=O)O)C(=O)NCC(=O)O)C(=O)O (stereo not given in full)
inactive: locus YAL021C, strain ccr4, active compounds read low 0.991 | locus YAL026C, strain drs2, active compounds read low 1 | locus YAL030W, strain snc1, active compounds read low 0.992 | locus YBL061C, strain skt5, active compounds read low 0.989 | locus YBR009C, strain hhf1, active compounds read low 1.03 | locus YBR023C, strain chs3, active compounds read low 0.987 | locus YBR171W, strain sec66, active compounds read low 0.988 | locus YBR231C, strain swc5, active compounds read low 0.993 | locus YBR279W, strain paf1, active compounds read low 0.996 | locus YCL011C, strain gbp2, active compounds read low 0.995 | locus YCL016C, strain dcc1, active compounds read low 0.988 | locus YCL061C, strain MRC1, active compounds read low 1 | locus YCL069W, strain vba3, active compounds read low 0.997 | locus YCR088W, strain abp1, active compounds read low 0.988 | locus YDL005C, strain med2, active compounds read low 0.99 | locus YDL040C, strain nat1, active compounds read low 0.997 | locus YDR001C, strain nth1, active compounds read low 0.994 | locus YDR069C, strain doa4, active compounds read low 0.987 | locus YDR137W, strain rgp1, active compounds read low 0.987 | locus YDR159W, strain sac3, active compounds read low 0.996 | locus YDR195W, strain ref2 0.97 | locus YDR297W, strain sur2, active compounds read low 0.981 | locus YDR334W, strain swr1, active compounds read low 1 | locus YDR335W, strain msn5, active compounds read low 0.996 | locus YDR392W, strain spt3, active compounds read low 1.01 | locus YEL003W, strain gim4, active compounds read low 1.01 | locus YEL037C, strain rad23, active compounds read low 0.994 | locus YEL061C, strain CIN8 (second series), active compounds read low 0.998 | locus YER015W, strain faa2, active compounds read low 0.993 | locus YER016W, strain bim1, active compounds read low 0.978 | locus YER111C, strain swi4, active compounds read low 0.998 | locus YER155C, strain BEM2 (second series), active compounds read low 1.01 | locus YFR010W, strain ubp6, active compounds read low 1.02 | locus YGL167C, strain pmr1, active compounds read low 0.997 | locus YGL173C, strain kem1, active compounds read low 1.01 | locus YGL227W, strain vid30, active compounds read low 0.999 | locus YGL240W, strain doc1, active compounds read low 0.999 | locus YGL253W, strain hxk2, active compounds read low 0.991 | locus YHR013C, strain ard1, active compounds read low 1 | locus YHR027C, strain rpn1, active compounds read low 0.994 | locus YHR030C, strain SLT2, active compounds read low 0.999 | locus YHR079C, strain IRE1, active compounds read low 0.988 | locus YHR142W, strain chs7, active compounds read low 1 | locus YJL092W, strain hpr5, active compounds read low 1 | locus YJL095W, strain BCK1 (second series), active compounds read low 1.02 | locus YJL095W, strain BCK1, active compounds read low 1.01 | locus YJL115W, strain asf1, active compounds read low 1.01 | locus YJL129C, strain trk1, active compounds read low 0.99 | locus YJL154C, strain vps35, active compounds read low 0.992 | locus YJL164C, strain tpk1, active compounds read low 1.01 | locus YJL166W, strain qcr8, active compounds read low 0.994 | locus YJL187C, strain SWE1, active compounds read low 0.992 | locus YJR066W, strain TOR1, active compounds read low 0.997 | locus YKL160W, strain elf1, active compounds read low 0.984 | locus YKR026C, strain gcn3, active compounds read low 0.993 | locus YKR091W, strain srl3, active compounds read low 1 | locus YLL001W, strain dnm1, active compounds read low 1.01 | locus YLL026W, active compounds read low 1 | locus YLL041C, strain sdh2, active compounds read low 1.01 | locus YLR027C, strain aat2, active compounds read low 0.996 | locus YLR113W, strain HOG1, active compounds read low 1 | locus YLR221C, strain rsa3, active compounds read low 1.01 | locus YLR258W, strain gsy2, active compounds read low 1.01 | locus YLR262C, strain YPT6 (second series), active compounds read low 0.992 | locus YLR320W, strain mms22, active compounds read low 1.01 | locus YLR342W, strain FKS1, active compounds read low 0.99 | locus YLR357W, strain rsc2, active compounds read low 0.996 | locus YLR370C, strain arc18, active compounds read low 0.997 | locus YLR384C, strain iki3, active compounds read low 0.964 | locus YML120C, strain ndi1, active compounds read low 0.993 | locus YMR058W, strain fet3, active compounds read low 0.991 | locus YMR125W, strain sto1, active compounds read low 1.01 | locus YMR129W, active compounds read low 0.99 | locus YMR205C, strain PFK2, active compounds read low 1 | locus YMR231W, strain pep5, active compounds read low 0.995 | locus YNL071W, strain lat1, active compounds read low 1.01 | locus YNL183C, strain NPR1, active compounds read low 0.937 | locus YNL209W, strain ssb2, active compounds read low 0.981 | locus YNL248C, strain rpa49, active compounds read low 1.02 | locus YNL322C, strain KRE1 (second series), active compounds read low 0.979 | locus YNR049C, strain mso1, active compounds read low 0.997 | locus YOR001W, strain rrp6, active compounds read low 1.02 | locus YOR070C, strain gyp1, active compounds read low 0.999 | locus YOR080W, strain dia2, active compounds read low 0.982 | locus YOR083W, strain WHI5, active compounds read low 0.985 | locus YOR106W, strain vam3, active compounds read low 0.976 | locus YOR231W, strain MKK1, active compounds read low 0.991 | locus YOR265W, strain rbl2, active compounds read low 0.998 | locus YOR270C, strain vph1, active compounds read low 1.07 | locus YOR290C, strain snf2, active compounds read low 0.994 | locus YPL051W, strain arl3, active compounds read low 1 | locus YPL078C, strain atp4, active compounds read low 0.986 | locus YPL106C, strain sse1, active compounds read low 0.971 | locus YPL240C, strain hsp82, active compounds read low 1.01 | locus YPL256C, strain CLN2, active compounds read low 0.988
